# Measured values published in PubChem BioAssay (NCATS).
# “And” between values parts separate entries of the source, which are not always exact repeats. Equal entries are not always repeated. Records with an inconclusive call do not appear. Some compounds were tested as several samples or in several runs, with calls that do not always agree. The source made the active and inactive calls. Calls come from the whole dose curve.
# Experiment: Primary qHTS to identify inhibitors of SARS-CoV-2 cell entry (AID 1645846); note: nearly all actives have a fitted effect of over 45% in size
# Details: SARS-CoV-2 pseudovirus cell entry assay, luminescence; activity change, negative = inhibition: at 57.1 µM (top of the series) unless noted; series mostly up to 57.1 µM
# Excerpt: Assay Provider: Wei Zheng, Ph.D.
# National Center for Advancing Translational Sciences, National Institute of Health, Rockville, MD.
# SARS-CoV-2 spike protein, within the viral envelope, mediates viral attachment and infection of host cells. The SARS-CoV-2 spike protein specifically binds to the host receptor ACE2 (Angiotensin-converting enzyme 2). This interaction promotes endocytosis of the viral particle, additional events lead to viral-host cell membrane fusion and release of the viral contents, allowing viral replication.
# While SARS-CoV-2 requires BSL-3 facilities for live virus work, pseudotyped partices (PP) that incorporate SARS-CoV-2 spike proteins without replication elements could facilitate studies on viral entry mechanisms in a BSL-2 setting. This PP cell entry assay could also enable screening of small molecule compound libraries in BSL-2 setting to identify inhibitors of SARS-CoV-2 cell entry.
# PROTOCOL TABLE (format as described by Inglese J, Shamu CE and Guy RK. 2007)
# SEQUENCE No. (e.g., 1, 2, 3, etc.); […] (e.g., Cells, Incubation, Reagent, etc.); VALUE and DESCRIPTION.
# 1. Cells. Seed 1500 HEK293-ACE2 cells (Expi293F with stable expression of human ACE2) in 2 uL/well media (DMEM, 10% FBS, 1x L-glutamine, 1x Pen/Strep, 1 ug/ml puromycin) in white 1536-well assay plates (Greiner #782073).
# 2. Incubation. Incubate at 37C with 5% CO2 overnight (~16 h).
# 3. Compounds. Dispense 23 nL/well compounds in DMSO via pin transfer.
# 4. Incubation. Incubate for 1 hr at 37C 5% CO2.
# 5. Reagent. Dispense 2 uL/well of SARS-CoV-2-S pseudotyped particles. [a] PPs are produced with murine leukemia virus pseudotyping. [b] SARS-CoV-2-S is Wuhan-Hu-1 sequence (BEI #NR-52420) with C-terminal 19 amino acid truncation.
# 6. Centrifuge. […]
# 7. Incubation. Incubate at for 48 hr at 37C 5% CO2
# 8. Centrifuge. Remove supernatant with gentle centrifugation using a Blue Washer (BlueCat Bio).
# 9. Reagent. Dispense 4 uL/well of Bright-Glo Luciferase detection reagent (Promega #E2620).
# 10. Incubation. Incubate for 5 min at room temperature.
# 11. Detection. Read luminescence signal (Viewlux plate reader, PerkinElmer). Data was normalized with wells containing SARS-CoV-2-S PP as 100%, and wells containing bald PP (no fusion protein) as 0%.
# Potency is the fitted concentration of half-maximal effect.
Structure (SMILES),"activity change, negative = inhibition",Potency,outcome
CCCCN1C[C@H](O)[C@@H](O)[C@H](O)[C@H]1CO,-1.04%,,
COc1ccc2nc(S(=O)Cc3ncc(C)c(OC)c3C)[nH]c2c1 (stereo not given),-4.15%,,
CN(C)CCC=C1c2ccccc2CCc2ccccc21,,20 µM (active),
CNS(=O)(=O)Cc1ccc2[nH]cc(CCN(C)C)c2c1,,,inactive
Cc1ccc(NC(=O)c2ccc(CN3CCN(C)CC3)cc2)cc1Nc1nccc(-c2cccnc2)n1,,35.5 µM (active),
CCOC(=O)c1ncn2c1CN(C)C(=O)c1cc(F)ccc1-2,-12.9%,,inactive
CCCc1nc2c(C)cc(-c3nc4ccccc4n3C)cc2n1Cc1ccc(-c2ccccc2C(=O)O)cc1,-3.28%,,inactive
C[C@H]1O[C@H](O[C@H]2[C@H](O)[C@@H](O)[C@@H](O[C@H]3[C@H](O)[C@@H](O)[C@H](O)O[C@@H]3CO)O[C@@H]2CO)[C@H](O)[C@@H](O)[C@@H]1N[C@H]1C=C(CO)[C@@H](O)[C@H](O)[C@H]1O,,,inactive
CN(CCOc1ccc(NS(C)(=O)=O)cc1)CCc1ccc(NS(C)(=O)=O)cc1,4.03% and 4.22%,,
CN(C)CCC=C1c2ccccc2C=Cc2ccccc21,,14.1 µM (active),
NC12CC3CC(CC(C3)C1)C2,-26.7%,,inactive
Cc1ccccc1N1C(=O)c2cc(S(N)(=O)=O)c(Cl)cc2NC1C (stereo not given),-97.4%,,inactive
NCCCC(O)(P(=O)(O)O)P(=O)(O)O,-4.6% and -17.5%,,
CCc1c2c(nc3ccc(OC(=O)N4CCC(N5CCCCC5)CC4)cc13)-c1cc3c(c(=O)n1C2)COC(=O)[C@]3(O)CC,-95.5%,0.891 µM (active),
CC1(C)S[C@@H]2[C@H](NC(=O)C(C(=O)O)c3ccccc3)C(=O)N2[C@H]1C(=O)O (stereo not given in full),,,inactive
Cc1cccc(Nc2ccncc2S(=O)(=O)NC(=O)NC(C)C)c1,,,inactive
NC(=O)NO,-10.4%,,inactive
Oc1cn2c(n1)Nc1ccc(Cl)c(Cl)c1C2,,,inactive [at 27.1 µM]
CC(COc1ccccc1)N(CCCl)Cc1ccccc1 (stereo not given),-7.59%,,
Cc1ccc(S(=O)(=O)NC(=O)NN2CC3CCCC3C2)cc1 (stereo not given),,inactive,
CC(=O)Nc1cc([As](=O)(O)O)ccc1O,-7.63%,,
COc1ccccc1Oc1c(NS(=O)(=O)c2ccc(C(C)(C)C)cc2)nc(-c2ncccn2)nc1OCCO,-16.5%,,
Oc1ccc(Cl)cc1Cc1ccccc1,-21.8%,,
N[C@@H]1C[C@H]1c1ccccc1,-29.3%,,inactive
CC(C)C1CCC(C(=O)N[C@H](Cc2ccccc2)C(=O)O)CC1 (stereo not given in full),2.32% and -12.7%,,
CC(C)NCC(O)c1ccccc1Cl (stereo not given),,,inactive
Nc1nc2c(ncn2COC(CO)CO)c(=O)[nH]1,-11.4% and -3.55%,,
CN(C/C=C/C#CC(C)(C)C)Cc1cccc2ccccc12,-3.95%,,
C[C@@H](O)[C@H]1C(=O)N2C(C(=O)O)=C(S[C@@H]3CN[C@H](C(=O)N(C)C)C3)[C@H](C)[C@H]12,-22.9%,,inactive
CN1C(=O)CC(C)(c2ccccc2)C1=O (stereo not given),-13.4%,,

# Same assay, conditions: SARS-CoV-2 pseudovirus cell entry assay, luminescence; at 11.3 µM (top of the series)
row,Structure (SMILES),"activity change, negative = inhibition [%]"
1,O=C(O)c1cn(C2CC2)c2cc(N3CCNCC3)c(F)cc2c1=O,-1.6

# Same assay, conditions: SARS-CoV-2 pseudovirus cell entry assay, luminescence; at 57.1 µM (top of the series)
row,Structure (SMILES),"activity change, negative = inhibition [%]"
1,O=C(O)c1cn(C2CC2)c2cc(N3CCNCC3)c(F)cc2c1=O,4.56
